# Source: PubChem BioAssay
# Active and inactive are the calls of the source.
# Legend:
# [1] = binders of probe aFSTL3 on microarray, primary screen, stem cell growth factor project, biochemical, small-molecule microarray, fluorescence 635/667 (AID 1064); settings: higher = more signal;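 further: measures binding of the biotinylated anti-FSTL3 antibody to printed compounds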
# [2] = binders from COS7 lysate, DM2A8 probe, primary screen, torsin A project, cell lysate, small-molecule microarray, fluorescence 635/667 (AID 1065); settings: higher = more signal, COS7 lysate expressing mutant human TOR1A
# [3] = binders of probe aFGF2 on microarray, primary screen, stem cell growth factor project, biochemical, small-molecule microarray, fluorescence 635/667 (AID 1067); settings: higher = more signal;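 further: measures binding of biotinylated aFGF2 protein to printed compounds on slides; z-score merges feature fluorescence and signal-to-noise across triplicate slides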
# [4] = binders of probe aFGF10 on microarray, primary screen, stem cell growth factor project, biochemical, small-molecule microarray, fluorescence 635/667 (AID 1071); settings: higher = more signal;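 further: score merges 667 nm spot intensity and signal to noise from triplicate slides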
# [5] = molecular target: Neurogenic locus notch homolog protein 2 (Homo sapiens) (UniProt Q04721); assay: Notch2 binders on small-molecule microarrays, primary screen, biochemical, small-molecule microarray, 635 nm fluorescence, stem cell growth factors (AID 1073); settings: Notch2 binding, higher = more signal
# [6] = molecular target: Pro-neuregulin-1, membrane-bound isoform (Homo sapiens) (UniProt Q02297); assay: NRG1 binders on small-molecule microarrays, primary screen, psychiatric disease protein project, biochemical, small-molecule microarray, fluorescence 635/667 (AID 1075); settings: NRG1 binding, 635 nm fluorescence, higher = more signal;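 further: score combines 667 nm spot fluorescence with signal to noise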
# [7] = system: Neuregulin-1 EGF-like domain; assay: binders of neuregulin-1 EGF-like domain, primary screen, biochemical, small-molecule microarray, 635 nm fluorescence (AID 1081); settings: small-molecule microarray binding, higher = more signal;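 further: binding of the protein to compounds printed on small-molecule microarray slides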
# [8] = FRG1 promoter luciferase signal modulators, primary screen, FRG1 inhibition for FSHD, cell-based, C2C12 myotubes, firefly/Renilla luciferase, luminescence (AID 1084); settings: higher = more signal, called active from +8 up or from −8 down
# [9] = binders of probe aFST on microarray, primary screen, stem cell growth factor project, biochemical, small-molecule microarray, fluorescence 635/667 (AID 1086); settings: higher = more signal;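 further: score merges 667 nm fluorescence with signal-to-noise of each printed compound spot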
# [10] = binders of probe aHhip on microarray, primary screen, stem cell growth factor project, biochemical, small-molecule microarray, fluorescence 635/667 (AID 1087); settings: higher = more signal;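 further: score merges spot fluorescence at 667nm with spot signal to noise ratio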
# [11] = system: PRMT1 (protein arginine N-methyltransferase 1); assay: PRMT1 binders on small-molecule microarrays, primary screen, biochemical, small-molecule microarray, 635 nm fluorescence (AID 1088); settings: small-molecule microarray binding, higher = more signal;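 further: binding of Prmt1 protein to compounds spotted on small-molecule microarray slides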
# [12] = yeast growth modulation, basal conditions, primary screen, YJM789 clinical isolate, OD600, 24 h (AID 1089);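 further: growth of clinical yeast isolate S. cerevisiae YJM 789 seeded 1000 cells per well; test concentration not given here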; settings: S. cerevisiae YJM789 growth, higher = more signal, called active from +8 up or from −8 down
# [13] = fission yeast growth modulation, primary screen, strain 972, OD600, 24 h, no modulator (AID 1090);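 further: basal condition with compound alone and no growth modifier present; test concentration not given here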; settings: S. pombe 972 growth, higher = more signal, called active from +8 up or from −8 down
# [14] = S. cerevisiae growth modulation with rapamycin, primary screen, strain BY4716, OD600, 96 h (AID 1091); settings: higher = more signal, called active from +8 up or from −8 down; further: test concentration not given here
# [15] = molecular target: Torsin-1A-interacting protein 2 (Homo sapiens) (UniProt Q8NFQ8); assay: LULL1 binders on small-molecule microarray, primary screen, cell lysate, human LULL1 lysate, 635/667 nm fluorescence (AID 1092); settings: hLULL1 lysate binding, 635 nm fluorescence, higher = more signal;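 further: probe is lysate of COS7 cells overexpressing human LULL1; score merges per-feature 667 nm fluorescence with signal-to-noise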
# [16] = E. coli growth modulation, two-sided OD650, primary screen, E. coli filamentation project, strain DRC41, 24 h (AID 1093); settings: OD650, 24 h, higher = more signal, called active from +8 up or from −8 down;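 further: MC1000 strain lacking acrAB efflux and sulA so SOS filamentation is blocked; test concentration not given here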
# [17] = small-molecule microarray binders of probe aLefty2, primary screen, biochemical, biotinylated probe, 635/667 nm fluorescence (AID 1094); settings: higher = more signal;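 further: score merges spot fluorescence near 667 nm with spot signal-to-noise ratio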
# [18] = system: Noggin (protein binding on small-molecule microarray); assay: Noggin binders on small-molecule microarray, primary screen, biochemical, 635/667 nm fluorescence (AID 1095); settings: 635 nm fluorescence, higher = more signal;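 further: score merges 667 nm feature fluorescence with signal to noise over triplicate slides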
# [19] = molecular target: Neurogenic locus notch homolog protein 3 (Homo sapiens) (UniProt Q9UM47); assay: NOTCH3 binders on small-molecule microarray, primary screen, biochemical, 635/667 nm fluorescence (AID 1096); settings: NOTCH3 binding, 635 nm fluorescence, higher = more signal
# [20] = small-molecule microarray binders of probe aEGFR, primary screen, biochemical, biotinylated probe, 635/667 nm fluorescence (AID 1097); settings: higher = more signal;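 further: probe is a biotinylated anti-EGFR antibody binding compounds printed on slides; score combines fluorescence near 667 nm and signal to noise of each spot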
# Chain of Pro-neuregulin-1, membrane-bound isoform (Homo sapiens) (Q02297 whole entry, looked up, the tested form may be a part, canonical isoform): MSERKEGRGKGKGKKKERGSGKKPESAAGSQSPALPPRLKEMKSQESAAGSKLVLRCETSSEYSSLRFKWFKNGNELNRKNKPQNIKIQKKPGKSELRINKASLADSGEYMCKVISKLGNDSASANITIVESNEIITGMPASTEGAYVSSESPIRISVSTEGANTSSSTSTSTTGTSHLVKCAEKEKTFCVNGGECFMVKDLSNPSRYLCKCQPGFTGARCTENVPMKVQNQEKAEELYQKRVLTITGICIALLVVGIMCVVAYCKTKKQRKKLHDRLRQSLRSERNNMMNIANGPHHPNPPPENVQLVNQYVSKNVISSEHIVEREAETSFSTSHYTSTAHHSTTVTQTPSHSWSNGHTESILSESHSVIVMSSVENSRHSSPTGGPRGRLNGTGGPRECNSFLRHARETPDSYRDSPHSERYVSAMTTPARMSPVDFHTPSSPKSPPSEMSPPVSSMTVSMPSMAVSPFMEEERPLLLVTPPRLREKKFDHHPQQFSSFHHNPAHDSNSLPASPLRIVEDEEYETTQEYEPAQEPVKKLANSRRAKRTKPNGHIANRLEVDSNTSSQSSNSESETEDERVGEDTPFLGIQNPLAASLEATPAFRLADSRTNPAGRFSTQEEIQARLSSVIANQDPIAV
# Chain of Neurogenic locus notch homolog protein 3 (Homo sapiens) (Q9UM47 whole entry, looked up): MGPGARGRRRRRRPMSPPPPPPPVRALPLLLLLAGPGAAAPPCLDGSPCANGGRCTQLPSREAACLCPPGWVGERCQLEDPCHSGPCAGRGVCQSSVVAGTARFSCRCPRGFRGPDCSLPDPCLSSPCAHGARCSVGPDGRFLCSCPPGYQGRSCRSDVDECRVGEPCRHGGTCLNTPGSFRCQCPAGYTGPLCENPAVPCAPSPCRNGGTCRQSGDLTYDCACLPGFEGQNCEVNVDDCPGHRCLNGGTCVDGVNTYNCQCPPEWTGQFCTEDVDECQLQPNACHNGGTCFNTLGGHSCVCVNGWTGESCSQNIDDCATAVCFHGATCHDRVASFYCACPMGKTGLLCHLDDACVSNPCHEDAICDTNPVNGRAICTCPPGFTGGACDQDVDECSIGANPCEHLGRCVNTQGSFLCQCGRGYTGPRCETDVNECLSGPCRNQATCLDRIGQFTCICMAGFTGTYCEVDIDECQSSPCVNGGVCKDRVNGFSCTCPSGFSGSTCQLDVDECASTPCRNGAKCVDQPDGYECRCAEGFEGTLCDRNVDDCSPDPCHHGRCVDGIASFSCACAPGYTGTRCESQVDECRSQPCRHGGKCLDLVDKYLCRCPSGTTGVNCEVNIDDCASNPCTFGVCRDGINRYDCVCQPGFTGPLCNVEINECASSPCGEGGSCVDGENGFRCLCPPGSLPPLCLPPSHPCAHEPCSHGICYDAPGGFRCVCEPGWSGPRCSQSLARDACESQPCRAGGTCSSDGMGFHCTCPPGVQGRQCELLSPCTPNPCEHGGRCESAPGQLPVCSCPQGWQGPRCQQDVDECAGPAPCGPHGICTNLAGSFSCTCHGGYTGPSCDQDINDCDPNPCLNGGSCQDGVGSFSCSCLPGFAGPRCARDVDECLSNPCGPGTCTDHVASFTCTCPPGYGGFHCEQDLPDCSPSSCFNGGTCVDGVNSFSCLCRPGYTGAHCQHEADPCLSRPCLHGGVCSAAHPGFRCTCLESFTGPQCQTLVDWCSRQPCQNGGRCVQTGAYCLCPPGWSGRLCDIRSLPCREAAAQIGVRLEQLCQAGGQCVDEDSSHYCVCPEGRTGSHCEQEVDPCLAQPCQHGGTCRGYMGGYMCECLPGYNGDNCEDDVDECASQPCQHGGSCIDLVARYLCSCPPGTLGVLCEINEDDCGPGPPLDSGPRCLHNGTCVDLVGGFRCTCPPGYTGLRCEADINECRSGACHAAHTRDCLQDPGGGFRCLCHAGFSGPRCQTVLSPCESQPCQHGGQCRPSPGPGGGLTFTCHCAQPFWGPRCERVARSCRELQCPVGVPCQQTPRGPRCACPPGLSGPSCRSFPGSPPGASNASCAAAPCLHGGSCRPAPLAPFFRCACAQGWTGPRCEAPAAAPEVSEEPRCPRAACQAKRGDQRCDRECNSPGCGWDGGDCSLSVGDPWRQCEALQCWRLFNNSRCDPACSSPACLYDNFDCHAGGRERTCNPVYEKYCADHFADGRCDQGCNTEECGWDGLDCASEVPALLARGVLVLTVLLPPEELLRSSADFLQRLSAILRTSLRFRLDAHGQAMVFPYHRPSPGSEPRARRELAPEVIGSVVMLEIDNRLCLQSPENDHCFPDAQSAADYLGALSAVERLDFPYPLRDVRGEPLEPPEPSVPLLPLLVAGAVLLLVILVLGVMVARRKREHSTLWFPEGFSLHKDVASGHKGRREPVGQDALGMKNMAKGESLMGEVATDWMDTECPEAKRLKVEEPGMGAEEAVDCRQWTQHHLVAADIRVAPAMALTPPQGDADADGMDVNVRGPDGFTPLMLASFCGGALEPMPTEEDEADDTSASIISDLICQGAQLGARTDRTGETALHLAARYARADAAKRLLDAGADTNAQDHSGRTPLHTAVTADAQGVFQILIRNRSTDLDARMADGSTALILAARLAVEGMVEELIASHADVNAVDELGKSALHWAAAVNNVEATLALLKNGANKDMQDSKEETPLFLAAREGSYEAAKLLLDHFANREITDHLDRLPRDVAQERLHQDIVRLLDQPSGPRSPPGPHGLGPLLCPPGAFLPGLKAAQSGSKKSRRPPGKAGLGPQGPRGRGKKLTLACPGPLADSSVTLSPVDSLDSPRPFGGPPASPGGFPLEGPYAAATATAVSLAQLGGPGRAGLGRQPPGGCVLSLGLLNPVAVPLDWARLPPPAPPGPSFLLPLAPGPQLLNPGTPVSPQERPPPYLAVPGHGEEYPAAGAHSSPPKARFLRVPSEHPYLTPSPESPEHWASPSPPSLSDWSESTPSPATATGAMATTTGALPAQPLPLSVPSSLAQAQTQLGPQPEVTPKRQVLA
# Chain of Torsin-1A-interacting protein 2 (Homo sapiens) (Q8NFQ8 whole entry, looked up): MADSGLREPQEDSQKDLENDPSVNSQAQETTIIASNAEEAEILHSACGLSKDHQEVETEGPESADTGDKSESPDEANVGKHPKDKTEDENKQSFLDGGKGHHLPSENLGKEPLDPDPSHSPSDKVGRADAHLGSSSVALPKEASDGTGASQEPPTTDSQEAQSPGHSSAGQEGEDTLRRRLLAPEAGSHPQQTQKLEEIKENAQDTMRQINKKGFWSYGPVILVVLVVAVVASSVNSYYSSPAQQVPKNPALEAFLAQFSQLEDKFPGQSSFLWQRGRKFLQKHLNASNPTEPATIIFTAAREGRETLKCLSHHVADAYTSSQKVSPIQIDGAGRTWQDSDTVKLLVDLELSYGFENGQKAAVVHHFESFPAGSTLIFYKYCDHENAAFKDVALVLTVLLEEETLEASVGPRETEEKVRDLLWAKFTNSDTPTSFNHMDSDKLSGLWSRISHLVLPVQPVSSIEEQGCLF
SMILES,composite z-score [1],composite z-score [2],composite z-score [3],composite z-score [4],composite z-score [5],composite z-score [6],composite z-score [7],z-score [8],composite z-score [9],composite z-score [10],composite z-score [11],z-score [12],z-score [13],z-score [14],composite z-score [15],z-score [16],composite z-score [17],composite z-score [18],composite z-score [19],composite z-score [20]
COc1cc2c(cc1O)C(C1CC1)N(Cc1sc3ccccc3c1Cl)CC2 (stereo not given),0.0766,0.602,-0.135,0.0173,0.182,-0.214,1.23,0.566 (inactive),-0.145,-0.0994,0.641,-26 (active),-20 (active),-1.46 (inactive),3.15,-0.587 (inactive),-0.0468,-0.181,0.579,-0.149
CN(C)CCCC[C@@H]1NC(=O)[C@@H]2C[C@H](C(=O)NCCCCCCN)[C@H](c3cccc(OCCO)c3)N2C1=O,1.58,2.15,0.044,0.973,1.57,2.24,1.42,0.0194 (inactive),0.88,-0.103,1.53,-0.968 (inactive),-4.9 (inactive),-0.883 (inactive),3.25,0.26 (inactive),1.03,0.612,0.395,0.54
O=C1OCCC/C=C\[C@H]2OC34C=CCN(Cc5ccccc5)C(=O)[C@H]3N(CCCO)C(=O)[C@@H]4C12 (stereo not given in full),0.985,2.29,-0.145,-0.458,-1.15,0.822,0.703,0.308 (inactive),-0.572,-0.0994,-0.523,0.769 (inactive),-0.0304 (inactive),0.972 (inactive),1.83,0.872 (inactive),-0.126,-1.75,-0.386,-0.246
COc1cc2c(cc1OC)CN(C(=O)[C@@H]1[C@H]3C(=O)O[C@H](c4ccccc4)[C@H](c4ccccc4)N3[C@H](c3ccccc3OCCO)[C@@]13C(=O)Nc1ccc(C#CCCO)cc13)CC2,0.718,0.531,-0.152,0.671,0.626,0.86,1.23,0.876 (inactive),1.25,0.0458,1.56,1.47 (inactive),-1.3 (inactive),2.22 (inactive),3.02,1.15 (inactive),-0.108,0.772,1.08,-0.0624
C=C(C)[C@@H]1CC=C(C(O)C2C=CC3C(=O)N(c4ccccc4)C(=O)C3N2Nc2ccccc2)CC1 (stereo not given in full),1.08,0.881,0.364,0.929,1.26,1.57,1.28,-0.441 (inactive),1.54,1.07,1.55,0.0118 (inactive),0.0527 (inactive),0.0587 (inactive),3.32,-0.784 (inactive),0.467,0.302,1.05,0.34
COC(=O)C(CC#Cc1ccc2c(c1)[C@]1(C(=O)N2)[C@H](C(=O)Nc2nc3ccccc3s2)[C@H]2C(=O)O[C@H](c3ccccc3)[C@H](c3ccccc3)N2[C@@H]1c1ccccc1OCCO)C(=O)OC,0.0102,0.628,0.0941,1.12,1.26,1.07,1.31,1.43 (inactive),0.709,-0.0296,1.55,1.35 (inactive),1.12 (inactive),1.39 (inactive),2.69,-0.404 (inactive),0.0293,0.485,1.08,-0.0244
COc1ccc(C(O)C2C=CC3C(=O)N(Cc4ccccc4)C(=O)C3N2n2cnnc2)cc1OCc1ccccc1 (stereo not given),-0.0405,-0.209,-0.0996,0.193,-0.0176,0.834,0.613,0.364 (inactive),0.777,-0.0296,0.953,-1.56 (inactive),0.0901 (inactive),-0.62 (inactive),2.59,1.69 (inactive),0.114,0.0181,0.331,-0.0512
O=C1N(Cc2ccccc2)c2ccccc2[C@@H]2OC(c3ccc(OCCCO)cc3)=N[C@]12CCS(=O)(=O)c1ccccc1,0.625,0.206,0.0111,-0.23,0.888,1.03,1.28,-2.27 (inactive),1.15,-0.253,1.5,0.805 (inactive),1.11 (inactive),7.05 (inactive),2.98,0.0515 (inactive),0.169,1.11,0.783,0.0248
CCCCCCc1nc(-c2cc(C)c(OC)c(C)c2)cc2c1[Si](C(C)C)(C(C)C)OC2,0.0546,-0.375,-0.0507,-0.278,-0.274,-0.405,-0.449,0.515 (inactive),-0.272,0.35,1,-0.389 (inactive),-0.114 (inactive),-0.264 (inactive),-0.0784,0.344 (inactive),-0.0575,0.187,-0.129,-0.0828
COC(=O)[C@H](Cc1ccccc1)N[C@@H](/C=C/C1CC1)[C@H](O)Cc1ccccc1,0.115,-0.355,0.0748,0.699,-1.08,-0.292,0.583,-2.66 (inactive),-0.575,-0.409,0.136,-0.701 (inactive),-7.84 (inactive),-0.581 (inactive),0.521,-0.296 (inactive),-0.127,-0.327,-0.505,-0.218
